Results published in PubChem BioAssay.
Active and inactive are the calls of the source.

How the values were obtained:
[1] = tested on: Plasmodium falciparum Sir2 (PF13_0152, Sir2A); experiment: pfSir2 binders on small-molecule microarrays, primary screen, biochemical, small-molecule microarray, 635 nm fluorescence (AID 1098); details: small-molecule microarray binding, fluorescence 635 nm; higher = more signal;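 note: score merges spot fluorescence intensity with its signal-to-noise ratio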
[2] = small-molecule microarray binders of probe aDKK1, primary screen, biochemical, biotinylated probe, 635/667 nm fluorescence (AID 1099); details: higher = more signal;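 note: score merges 667nm spot fluorescence with signal to noise across triplicate slides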
[3] = small-molecule microarray binders of probe aCHRDL2, primary screen, biochemical, biotinylated probe, 635/667 nm fluorescence (AID 1100); details: higher = more signal
[4] = splicing luciferase reporter signal modulators, primary screen, spliceosome inhibition project, cell-based, HEK293, splice +/- reporter (AID 1101); details: luminescence, 24 h, higher = more signal, called active from +8 up or from −8 down;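 note: HEK293 cells carrying a splicing-competent luciferase reporter gene; test concentration not given here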
[5] = target: Fibroblast growth factor 10 (Homo sapiens) (UniProt O15520); experiment: FGF10 binders on small-molecule microarrays, primary screen, biochemical, small-molecule microarray, 635 nm fluorescence (AID 1102); details: FGF10 binding, fluorescence 635 nm, higher = more signal
Chain of Fibroblast growth factor 10 (Homo sapiens) (O15520 whole entry, looked up): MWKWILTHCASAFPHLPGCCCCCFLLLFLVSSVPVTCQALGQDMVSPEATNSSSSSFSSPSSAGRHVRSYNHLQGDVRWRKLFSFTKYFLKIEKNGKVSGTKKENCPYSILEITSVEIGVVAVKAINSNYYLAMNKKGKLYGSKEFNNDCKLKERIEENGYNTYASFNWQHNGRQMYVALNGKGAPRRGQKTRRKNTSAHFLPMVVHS

[6] = tested on: glycogen synthase kinase-3 (GSK3A per assay name; protocol says GSK3B); experiment: GSK3 binders on small-molecule microarrays, primary screen, biochemical, small-molecule microarray, 635 nm fluorescence, GSK3A (AID 1103); details: small-molecule microarray binding, fluorescence 635 nm; higher = more signal; note: the record names both GSK3A and GSK3B
[7] = target: Epidermal growth factor receptor (Homo sapiens) (UniProt P00533); experiment: EGFR binders on small-molecule microarrays, primary screen, biochemical, small-molecule microarray, 635 nm fluorescence (AID 1104); details: EGFR binding, higher = more signal;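 note: score merges 667 nm emission intensity with spot signal to noise over triplicate slides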
Chain of Epidermal growth factor receptor (Homo sapiens) (P00533 whole entry, looked up): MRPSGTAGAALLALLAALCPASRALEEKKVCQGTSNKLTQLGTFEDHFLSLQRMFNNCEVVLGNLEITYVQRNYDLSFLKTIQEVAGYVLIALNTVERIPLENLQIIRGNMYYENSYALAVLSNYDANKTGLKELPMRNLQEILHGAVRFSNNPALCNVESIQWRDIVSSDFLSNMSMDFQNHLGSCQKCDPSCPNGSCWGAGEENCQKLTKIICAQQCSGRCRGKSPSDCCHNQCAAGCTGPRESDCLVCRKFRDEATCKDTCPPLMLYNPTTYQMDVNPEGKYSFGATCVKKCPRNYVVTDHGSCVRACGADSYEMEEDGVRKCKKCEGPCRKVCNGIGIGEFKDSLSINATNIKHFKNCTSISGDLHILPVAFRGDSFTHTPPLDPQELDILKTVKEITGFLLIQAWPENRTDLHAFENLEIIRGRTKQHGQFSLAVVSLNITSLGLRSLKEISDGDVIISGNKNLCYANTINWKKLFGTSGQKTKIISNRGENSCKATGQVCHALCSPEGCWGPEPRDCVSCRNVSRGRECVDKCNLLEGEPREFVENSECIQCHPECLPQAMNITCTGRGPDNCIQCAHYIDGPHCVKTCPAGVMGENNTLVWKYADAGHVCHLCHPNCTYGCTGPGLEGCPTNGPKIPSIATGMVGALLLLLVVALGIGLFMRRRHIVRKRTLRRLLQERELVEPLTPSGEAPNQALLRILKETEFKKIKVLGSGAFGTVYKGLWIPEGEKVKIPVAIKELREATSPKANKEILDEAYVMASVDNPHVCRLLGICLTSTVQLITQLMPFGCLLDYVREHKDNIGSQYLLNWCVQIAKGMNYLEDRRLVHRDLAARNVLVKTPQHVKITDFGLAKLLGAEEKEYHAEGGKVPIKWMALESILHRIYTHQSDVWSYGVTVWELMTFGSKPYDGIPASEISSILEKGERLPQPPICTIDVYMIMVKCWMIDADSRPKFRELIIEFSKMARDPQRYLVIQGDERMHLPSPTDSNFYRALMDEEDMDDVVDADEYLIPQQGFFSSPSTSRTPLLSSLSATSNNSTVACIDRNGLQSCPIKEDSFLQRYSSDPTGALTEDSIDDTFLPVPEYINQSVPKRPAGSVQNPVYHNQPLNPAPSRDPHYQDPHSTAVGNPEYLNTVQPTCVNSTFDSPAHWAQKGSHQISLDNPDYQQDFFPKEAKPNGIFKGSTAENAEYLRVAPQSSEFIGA

[8] = target: Follistatin-related protein 3 (Homo sapiens) (UniProt O95633); experiment: FSTL3 binders on small-molecule microarrays, primary screen, biochemical, small-molecule microarray, 635 nm fluorescence (AID 1105); details: FSTL3 binding, higher = more signal;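 note: score merges emission near 667 nm and signal to noise per printed spot across three slides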
Chain of Follistatin-related protein 3 (Homo sapiens) (O95633 whole entry, looked up): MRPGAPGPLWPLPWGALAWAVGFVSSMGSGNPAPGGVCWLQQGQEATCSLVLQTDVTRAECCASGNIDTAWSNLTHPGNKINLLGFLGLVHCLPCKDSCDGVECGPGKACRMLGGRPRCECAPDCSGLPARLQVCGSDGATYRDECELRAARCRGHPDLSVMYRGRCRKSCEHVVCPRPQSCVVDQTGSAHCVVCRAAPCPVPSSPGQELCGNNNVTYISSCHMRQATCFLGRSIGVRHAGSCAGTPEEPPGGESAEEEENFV

[9] = target: Dickkopf-related protein 1 (Homo sapiens) (UniProt O94907); experiment: DKK1 binders on small-molecule microarrays, primary screen, biochemical, small-molecule microarray, 635 nm fluorescence scan (AID 1106); details: DKK1 binding, higher = more signal;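 note: score merges emission near 667 nm with signal to noise over three replicate slides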
Chain of Dickkopf-related protein 1 (Homo sapiens) (O94907 whole entry, looked up): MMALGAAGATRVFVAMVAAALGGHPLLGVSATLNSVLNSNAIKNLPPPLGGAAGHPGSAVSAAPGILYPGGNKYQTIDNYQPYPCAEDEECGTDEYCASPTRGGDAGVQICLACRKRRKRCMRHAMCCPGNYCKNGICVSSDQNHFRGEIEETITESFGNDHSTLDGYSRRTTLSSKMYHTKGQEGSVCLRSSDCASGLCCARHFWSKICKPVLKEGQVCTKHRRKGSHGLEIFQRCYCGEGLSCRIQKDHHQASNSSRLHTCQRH

[10] = tested on: Inhibin beta A chain (activin A); experiment: INHBA (activin A) binders on microarrays, primary screen, biochemical, small-molecule microarray, 635 nm fluorescence scan (AID 1107); details: small-molecule microarray binding, higher = more signal;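 note: mouse activin A protein probed at 4.33 µg/mL on printed slides; score merges bound-protein fluorescence near 667 nm with spot signal-to-noise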
[11] = tested on: Human papillomavirus type 1a protein E7 (residues 44-93); experiment: HPV1a E7 fragment binders on microarrays, primary screen, biochemical, small-molecule microarray, residues 44-93, 635 nm fluorescence (AID 1108); details: small-molecule microarray binding, fluorescence 635 nm; higher = more signal;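 note: E7 fragment applied at 1 µg/mL in TBST for 1 h at 4 C; score combines spot fluorescence with its signal to noise ratio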
[12] = modulators of HCV replicon luciferase signal, primary screen, HCV replication inhibitor project, Huh7 cells, luciferase reporter (AID 1109); details: 48 h, higher = more signal;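 note: huh7 hepatoma cells harbouring a luciferase neomycin HCV replicon reporter; luciferase luminescence as measure of HCV replicon replication; test concentration not given here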
[13] = target: Left-right determination factor 2 (Homo sapiens) (UniProt O00292); experiment: LEFTY2 binders on small-molecule microarrays, primary screen, biochemical, small-molecule microarray, 635 nm fluorescence scan (AID 1110); details: LEFTY2 binding, higher = more signal
Chain of Left-right determination factor 2 (Homo sapiens) (O00292 whole entry, looked up): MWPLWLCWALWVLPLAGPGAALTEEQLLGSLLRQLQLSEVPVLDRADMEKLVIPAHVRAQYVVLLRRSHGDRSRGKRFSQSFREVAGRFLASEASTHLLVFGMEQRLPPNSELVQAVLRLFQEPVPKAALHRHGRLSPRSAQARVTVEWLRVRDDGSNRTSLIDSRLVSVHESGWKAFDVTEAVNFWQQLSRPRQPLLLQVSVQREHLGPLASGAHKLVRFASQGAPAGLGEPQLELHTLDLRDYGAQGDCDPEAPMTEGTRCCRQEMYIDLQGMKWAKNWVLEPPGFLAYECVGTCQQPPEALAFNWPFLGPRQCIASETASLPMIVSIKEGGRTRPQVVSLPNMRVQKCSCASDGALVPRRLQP

[14] = target: Calmodulin-1 (Homo sapiens) (UniProt P0DP23); experiment: CALM1 binders on microarrays, EGTA buffer, profiling panel, biochemical, small-molecule microarray, Cy5-labelled CALM1 (AID 1111); details: Cy5-CALM1 binding fluorescence, higher = more signal;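 note: labelled calmodulin applied in Tris saline Tween buffer holding calcium plus EGTA and DTT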
[15] = target: Calmodulin-1 (Homo sapiens) (UniProt P0DP23); experiment: calcium-bound CALM1 binders on microarrays, profiling panel, artefact control for SMM control-protein annotation, biochemical, small-molecule microarray, Cy5-labelled CALM1, plus calcium (AID 1112); details: Cy5-CALM1 binding fluorescence, higher = more signal;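 note: score merges spot fluorescence with signal to noise from triplicate slides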
[16] = small-molecule microarray binders of probe aWnt5a, primary screen, biochemical, biotinylated probe, 635/667 nm fluorescence (AID 1113); details: higher = more signal;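 note: score merges 667 nm fluorescence intensity with signal-to-noise per printed feature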
[17] = small-molecule microarray binders of probe aShh, primary screen, biochemical, biotinylated probe, 635/667 nm fluorescence (AID 1114); details: higher = more signal;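 note: probe is biotin-labelled aShh protein from a stem cell growth factor screen; measures binding of labelled protein to compounds printed on the slide; score merges feature fluorescence at 667 nm with signal-to-noise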
[18] = small-molecule microarray binders of probe aNog, primary screen, biochemical, biotinylated probe, 635/667 nm fluorescence (AID 1115); details: higher = more signal;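 note: probe is biotinylated aNog protein used at 0.15 µg/mL for 1 h at 4 C; z-score combines 667 nm fluorescence of each spot with its signal to noise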
[19] = target: Torsin-1A-interacting protein 1 (Homo sapiens) (UniProt Q5JTV8); experiment: LAP1 binders from COS7 cell lysate, primary screen, small-molecule microarray, 635/667 nm fluorescence (AID 1116); details: COS7-hLAP1 lysate binding, 635 nm fluorescence, higher = more signal
Chain of Torsin-1A-interacting protein 1 (Homo sapiens) (Q5JTV8 whole entry, looked up): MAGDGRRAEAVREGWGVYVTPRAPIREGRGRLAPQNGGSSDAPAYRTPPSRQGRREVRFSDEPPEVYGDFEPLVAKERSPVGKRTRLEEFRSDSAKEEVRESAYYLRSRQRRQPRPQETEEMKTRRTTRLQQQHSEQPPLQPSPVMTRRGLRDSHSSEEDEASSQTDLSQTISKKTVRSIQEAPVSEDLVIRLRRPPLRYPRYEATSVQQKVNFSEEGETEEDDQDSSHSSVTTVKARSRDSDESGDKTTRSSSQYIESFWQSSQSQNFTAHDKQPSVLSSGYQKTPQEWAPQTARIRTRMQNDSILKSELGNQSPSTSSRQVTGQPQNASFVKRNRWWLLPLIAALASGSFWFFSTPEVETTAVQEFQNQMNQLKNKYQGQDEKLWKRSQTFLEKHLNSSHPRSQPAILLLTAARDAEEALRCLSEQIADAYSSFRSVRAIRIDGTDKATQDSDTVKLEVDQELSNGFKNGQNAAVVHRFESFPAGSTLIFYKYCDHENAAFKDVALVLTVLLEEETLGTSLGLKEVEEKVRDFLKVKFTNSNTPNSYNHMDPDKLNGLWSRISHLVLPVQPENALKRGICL

[20] = target: Alpha-bungarotoxin (Bungarus multicinctus) (UniProt P60615); experiment: alpha-bungarotoxin binders on microarray, profiling panel, artefact control for SMM control protein annotation, biochemical, small-molecule microarray, Alexa647 label, 635/667 nm fluorescence (AID 1117); details: alpha-BTX-A647 binding fluorescence, higher = more signal
Chain of Alpha-bungarotoxin (Bungarus multicinctus) (P60615 whole entry, looked up): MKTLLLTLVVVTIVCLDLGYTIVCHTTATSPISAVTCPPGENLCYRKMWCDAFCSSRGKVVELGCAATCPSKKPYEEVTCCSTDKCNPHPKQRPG

COCCOC(=O)N1C(=O)[C@@]2(c3cc(C#CCC(C(=O)OC)C(=O)OC)ccc31)[C@H](C(=O)N1CCc3cc(OC)c(OC)cc3C1)[C@H]1C(=O)O[C@H](c3ccccc3)[C@H](c3ccccc3)N1[C@@H]2c1ccc(O)cc1
composite z-score [1]: 0.86
composite z-score [2]: 0.148
composite z-score [3]: 0.0085
z-score [4]: 1.5 (inactive)
composite z-score [5]: 1.24
composite z-score [6]: 0.636
composite z-score [7]: 0.868
composite z-score [8]: 1.47
composite z-score [9]: 1.62
composite z-score [10]: 0.418
composite z-score [11]: 1.4
z-score [12]: -0.649
composite z-score [13]: 1.17
composite z-score [14]: 0.442
composite z-score [15]: -0.406
composite z-score [16]: 0.0718
composite z-score [17]: 0.0326
composite z-score [18]: -0.537
composite z-score [19]: 0.965
composite z-score [20]: 0.906

COC(=O)C1=CC(CCCO)=CC(C2CC2)N(Cc2cccc(OC(F)(F)F)c2)C=C1C(=O)OC (stereo not given)
composite z-score [1]: 1.19
composite z-score [2]: 0.0765
composite z-score [3]: 0.234
z-score [4]: 0.449 (inactive)
composite z-score [5]: 0.107
composite z-score [6]: -0.363
composite z-score [7]: -0.659
composite z-score [8]: 0.315
composite z-score [9]: -0.59
composite z-score [10]: 0.674
composite z-score [11]: 1.43
z-score [12]: -1.46
composite z-score [13]: -0.724
composite z-score [14]: 0.302
composite z-score [15]: 0.364
composite z-score [16]: 0.0077
composite z-score [17]: -0.0035
composite z-score [18]: 0.374
composite z-score [19]: -0.302
composite z-score [20]: 0.0939

CCOC(=O)C[C@H]1[C@H](OC(=O)c2ccc(-c3ccccc3)cc2)[C@@H](NC(=O)c2ccc3ccccc3c2)c2cc(OCCCO)ccc2N1C(=O)c1ccccc1
composite z-score [1]: 0.34
composite z-score [2]: -0.393
composite z-score [3]: 0.211
z-score [4]: 0.173 (inactive)
composite z-score [5]: 1.28
composite z-score [6]: 0.972
composite z-score [7]: 0.514
composite z-score [8]: 0.341
composite z-score [9]: -0.149
composite z-score [10]: -0.121
composite z-score [11]: 0.965
z-score [12]: -1.09
composite z-score [13]: 0.564
composite z-score [14]: 0.128
composite z-score [15]: 0.116
composite z-score [16]: 0.163
composite z-score [17]: 0.0637
composite z-score [18]: 0.0395
composite z-score [19]: 0.341
composite z-score [20]: 0.509

CN1C(=O)[C@]2(CCS(=O)(=O)c3ccccc3)N=C(c3ccc(OCCCO)cc3)O[C@@H]2c2ccccc21
composite z-score [1]: 1.38
composite z-score [2]: 0.0991
composite z-score [3]: 0.89
z-score [4]: -0.674 (inactive)
composite z-score [5]: 0.458
composite z-score [6]: 1.33
composite z-score [7]: -0.0528
composite z-score [8]: 0.669
composite z-score [9]: 0.367
composite z-score [10]: 0.3
composite z-score [11]: 1.5
z-score [12]: -2.63
composite z-score [13]: -0.249
composite z-score [14]: 1.11
composite z-score [15]: -0.545
composite z-score [16]: -0.0704
composite z-score [17]: -0.0119
composite z-score [18]: -0.122
composite z-score [19]: 0.0996
composite z-score [20]: 0.836

Cc1ccc(F)cc1S(=O)(=O)N[C@@H]1CCN(Cc2ccc3c(c2)OCO3)C1
composite z-score [1]: 0.0014
composite z-score [2]: -0.247
composite z-score [3]: -0.289
z-score [4]: -0.0924 (inactive)
composite z-score [5]: -0.24
composite z-score [6]: -0.191
composite z-score [7]: 0.0122
composite z-score [8]: -0.272
composite z-score [9]: 0.537
composite z-score [10]: 0.528
composite z-score [11]: -0.28
z-score [12]: -1.98
composite z-score [13]: 0.198
composite z-score [14]: -0.786
composite z-score [15]: -0.997
composite z-score [16]: -0.176
composite z-score [17]: -0.0626
composite z-score [18]: -0.12
composite z-score [19]: 0.636
composite z-score [20]: 0.445

CO[C@H]1O[C@H](CO)[C@@H](OC(=O)Nc2ccc(C(F)(F)F)cc2)[C@H](OC(=O)Nc2ccccc2-c2ccccc2)[C@@H]1OC(=O)Nc1ccccc1-c1ccccc1
composite z-score [1]: 1.46
composite z-score [2]: 1.07
composite z-score [3]: 0.61
z-score [4]: -0.0628 (inactive)
composite z-score [5]: 1.04
composite z-score [6]: 1.29
composite z-score [7]: 0.35
composite z-score [8]: 1.37
composite z-score [9]: 0.507
composite z-score [10]: 0.0026
composite z-score [11]: 1.3
z-score [12]: -2.79
composite z-score [13]: 0.523
composite z-score [14]: 2.2
composite z-score [15]: 0.383
composite z-score [16]: 0.0181
composite z-score [17]: 0.199
composite z-score [18]: 0.977
composite z-score [19]: 1.47
composite z-score [20]: 2.18

COc1cccc(C[C@H]2C[C@@H](CO[Si](C(C)C)(C(C)C)C(C)C)N3C(=O)[C@@]4(C(C)=O)O[C@@]23[C@@H]2C(=O)N(C)C(=O)[C@@H]24)c1
composite z-score [1]: 0.95
composite z-score [2]: -0.0648
composite z-score [3]: -0.197
z-score [4]: -0.989 (inactive)
composite z-score [5]: 1.22
composite z-score [6]: 0.5
composite z-score [7]: 0.494
composite z-score [8]: 1.17
composite z-score [9]: 1.62
composite z-score [10]: -0.0336
composite z-score [11]: 1.04
z-score [12]: -2.81
composite z-score [13]: 0.901
composite z-score [14]: 0.05
composite z-score [15]: -0.587
composite z-score [16]: -0.0364
composite z-score [17]: 0.131
composite z-score [18]: 0.0974
composite z-score [19]: 0.272
composite z-score [20]: -0.378

CC(C)C[C@@H]1NC(=O)[C@@H]2C[C@H](C(=O)O)[C@H](c3ccc(O)cc3)N2C1=O
composite z-score [1]: 1.44
composite z-score [2]: 0.361
composite z-score [3]: 0.383
z-score [4]: -0.687 (inactive)
composite z-score [5]: 0.914
composite z-score [6]: 1.31
composite z-score [7]: 0.801
composite z-score [8]: 1.25
composite z-score [9]: 0.976
composite z-score [10]: -0.0021
composite z-score [11]: 0.309
z-score [12]: -0.836
composite z-score [13]: 0.695
composite z-score [14]: 1.31
composite z-score [15]: 0.192
composite z-score [16]: -0.0512
composite z-score [17]: 0.0611
composite z-score [18]: 0.116
composite z-score [19]: 1.22
composite z-score [20]: 1.64

C=C(/C(=C/C[C@@H](OC(C)=O)c1ccccc1OCCO)c1cc(C(=O)OC)ccc1OC)C(C)C
composite z-score [1]: 1.08
composite z-score [2]: -0.114
composite z-score [3]: -0.242
z-score [4]: 0.314 (inactive)
composite z-score [5]: 0.419
composite z-score [6]: 0.115
composite z-score [7]: -0.209
composite z-score [8]: -0.0844
composite z-score [9]: 0.0006
composite z-score [10]: 0.772
composite z-score [11]: 0.326
z-score [12]: -1.69
composite z-score [13]: -0.0061
composite z-score [14]: 0.543
composite z-score [15]: -0.692
composite z-score [16]: -0.0643
composite z-score [17]: -0.304
composite z-score [18]: 0.051
composite z-score [19]: 0.385
composite z-score [20]: -0.598

COC(=O)[C@@]1(Cc2ccc(OC)cc2)[C@H]2c3cc(C(=O)N(C)C)n(Cc4ccsc4Br)c3C[C@H]2CN1C(=O)c1ccccc1
composite z-score [1]: 0.895
composite z-score [2]: 1.08
composite z-score [3]: 0.826
z-score [4]: -1.84 (inactive)
composite z-score [5]: -0.0197
composite z-score [6]: -0.288
composite z-score [7]: 0.374
composite z-score [8]: -0.288
composite z-score [9]: -0.414
composite z-score [10]: 0.758
composite z-score [11]: 0.835
z-score [12]: -0.235
composite z-score [13]: -0.318
composite z-score [14]: 1.01
composite z-score [15]: 0.511
composite z-score [16]: 0.281
composite z-score [17]: 0.696
composite z-score [18]: 1.61
composite z-score [19]: 2.24
composite z-score [20]: 0.177

COCCCNC(=O)[C@@H]1c2ccccc2C(=O)N(Cc2cc(C(F)(F)F)cc(C(F)(F)F)c2)[C@H]1c1ccc(CO)cc1
composite z-score [1]: -1.09
composite z-score [2]: 1.15
composite z-score [3]: 0.291
z-score [4]: -0.475 (inactive)
composite z-score [5]: -0.0413
composite z-score [6]: 0.0135
composite z-score [7]: -0.301
composite z-score [8]: 0.142
composite z-score [9]: 0.346
composite z-score [10]: 0.92
composite z-score [11]: 0.0861
z-score [12]: -0.293
composite z-score [13]: -0.323
composite z-score [14]: 0.0808
composite z-score [15]: 0.232
composite z-score [16]: -0.105
composite z-score [17]: 0.0091
composite z-score [18]: 0.896
composite z-score [19]: 0.208
composite z-score [20]: -0.543
